# Laboratory results from PubChem BioAssay (NCI).
# This is part of a sample that, as a whole, favours compounds with a hit. Of some 83,000 tested, about 20% had one in any assay.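 96-well plates, one dose, 48 hours. Percent growth reported; active if below 10.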 A number with no mark means an inactive call. Calls of active or inactive are those of the source.
# Columns and labels:
# Assay in all cases: NCI-60 one-dose screen, 48 h (100 = growth as untreated, 0 = no growth, -100 = all killed)
# Conditions in all cases: 10 µM unless noted
# [1] = tested on: EKVX NSCLC
# [2] = tested on: SN12C renal
# [3] = tested on: UO-31 renal
# [4] = tested on: TK-10 renal
# [5] = tested on: ACHN renal
# [6] = tested on: CAKI-1 renal
# [7] = tested on: CCRF-CEM leukemia
# [8] = tested on: MOLT-4 leukemia
# [9] = tested on: SR leukemia
# [10] = tested on: RPMI-8226 leukemia
# [11] = tested on: OVCAR-8 ovarian
# [12] = tested on: OVCAR-5 ovarian
# [13] = tested on: OVCAR-4 ovarian
# [14] = tested on: SK-OV-3 ovarian
# [15] = tested on: IGROV1 ovarian
# [16] = tested on: OVCAR-3 ovarian
# [17] = tested on: HS 578T breast
# [18] = tested on: NCI/ADR-RES ovarian
# [19] = tested on: T-47D breast
# [20] = tested on: A498 renal
Compound,growth [1] [%],growth [2] [%],growth [3] [%],growth [4] [%],growth [5],growth [6],growth [7],growth [8],growth [9],growth [10],growth [11],growth [12] [%],growth [13],growth [14] [%],growth [15] [%],growth [16] [%],growth [17],growth [18] [%],growth [19],growth [20] [%]
O=C(N/N=C/c1ccc([N+](=O)[O-])o1)c1[nH]c2ccc(Br)cc2c1-c1ccccc1,39.2,21.9,30.9,78.7,16.1%,20.3%,7.85% (active),5.69% (active),6.28% (active),0.483% (active),-5.13% (active),35.7,38.2%,30.4,15.6,21.9,8.44% (active),18.7,53.9%,
CCOC(=O)c1sc(N)c(C(=O)OCC)c1C,25.9,54.9,31.3,41.1,52.9%,39.1%,42%,26.5%,47.2%,42.3%,65.1%,67.6,62%,,56.9,70.5,30.9%,,7.83% (active),13.4
Cc1ccc(/C=C/c2nn3c(-c4ccco4)nnc3s2)cc1C,82.8,90.8,80.8,116,102%,90.8%,104%,97.8%,90.1%,109%,88.7%,107,101%,,97.5,,102%,108,102%,87
C=CCn1c(SCC(=O)c2ccc(Br)cc2)nnc1-c1c[nH]c2ccccc12,92.8,95.6,68.4,134,88.3%,90.2%,97.9%,91.2%,88.7%,98.8%,94.7%,96.8,109%,113,86.7,110,106%,98.8,97%,
N=C1CC(=O)NN1C(=O)CSc1nc2sc3c(c2c(=O)n1-c1ccc(Cl)cc1)CCCC3,97.8,93.5,70.1,150,94%,87.4%,103%,103%,94%,,100%,104,103%,98.2,94.5,122,94.5%,115,83.8%,91.3
Cc1c(NC(=O)CSc2nc3sc4c(c3c(=O)n2-c2ccc(Cl)cc2)CCCC4)c(=O)n(-c2ccccc2)n1C,97.3,88.9,72.8,109,90.8%,65.1%,98.2%,71.3%,86.1%,,97.1%,99.6,91.9%,93.8,84.9,,88.3%,101,90.1%,62.6
NC(=O)c1c(NC(=O)c2ccc(C3CCCCC3)cc2)sc2c1CCC(=O)C2,14.2,23.7,11.6,16.7,4.68% (active),-2.11% (active),9.82% (active),11.3%,5.25% (active),,14.8%,23.4,-0.0254% (active),,24.7,22.4,35.4%,,-5.15% (active),67.6
COc1cc(/C=C/C(=O)c2ccc(Cl)cc2)ccc1Oc1nc(NCCO)nc(N2CCOCC2)n1,99.6,96.6,76.7,110,98.8%,94.2%,78.4%,78.6%,9.04% (active),65.4%,104%,102,114%,96.6,99,116,84%,105,86.1%,
Cc1ccc2c(n1)C(=O)C(Cl)=C(Nc1cccc(C(C)C)c1)C2=O,65,31.9,50.3,119,50.1%,75.3%,14.8%,35.4%,24%,2.88% (active),57.2%,109,22.6%,,22.1,,43.1%,,3.43% (active),71.4
NS(=O)(=O)c1cccc(Nc2nc(SCC(=O)c3ccc(Br)cc3)nc3ccccc23)c1,64.8,74.9,59.6,124,28%,-11.3% (active),68.6%,44%,37.1%,46.1%,39.5%,115,43.6%,90.1,85.4,44,59.6%,82.8,31.9%,
COc1cc(/C=C/C(=O)c2ccc(C(F)(F)F)cc2)ccc1Oc1nc(NCCO)nc(N2CCOCC2)n1,93.7,86.9,70.5,111,86.2%,82.7%,4.08% (active),3.51% (active),-8.21% (active),-16.1% (active),95.9%,101,96%,101,92.5,109,82%,96.7,83.5%,
COc1cccc(-c2nn(-c3ccccc3)cc2-c2ccnc(N3CCN(C(=O)c4ccccc4)CC3)c2)c1,103,87.6,72.3,127,93%,86.2%,52.9%,43.8%,27.5%,47.7%,56.4%,112,77.9%,,76,,100%,43.4,50.3%,66.9
N#Cc1ccc(C(=O)CSc2nc(Nc3ccc(S(N)(=O)=O)cc3)c3ccccc3n2)cc1,104,100,95.6,110,108%,102%,94.7%,106%,95.9%,101%,109%,110,113%,116,110,119,103%,111,103%,
COc1cc(/C=C/C(=O)c2ccc(F)cc2)ccc1Oc1nc(NCCO)nc(N2CCOCC2)n1,82.8,84.6,61.2,146,70.9%,71.9%,4.33% (active),6.59% (active),-0.24% (active),-1.38% (active),86.1%,98.8,88.4%,113,70.6,98.8,83.8%,78.9,96.5%,
CC(C)NC(=O)c1cc(-c2ccc(NC(=O)Nc3ccc(N4CCOCC4)c(C(F)(F)F)c3)cc2)nc2cccnc12,72.7,69,48.2,143,62.7%,63.7%,44.3%,18.7%,10.2%,,63.7%,88.1,71.7%,88.5,66.9,,9.42% (active),78.4,64.2%,25.6
CCCCCCNC(=O)Oc1ccc(/C(=C(/C)c2ccccc2)c2ccc(OCCN3CCCCCC3)cc2)cc1,64.2,42.8,28.9,104,69.3%,35.9%,16.3%,4.41% (active),-37.4% (active),-27.7% (active),66.1%,69.3,49.7%,98.7,51.4,48.9,51.4%,64.5,21.6%,
CCOC(=O)c1c(NC(=O)c2cccc(C(F)(F)F)c2)sc2cc(O)ccc12,84.8,89.4,60.1,183,93.4%,96.7%,63.5%,81.6%,101%,,105%,98.4,104%,,75.7,98.6,88.1%,,64%,77.1
